17 compounds from PubChem BioAssay (EPA / NIEHS) can be followed below.

The structures appear in SMILES notation. Where “and” joins values, the source holds several entries; their conditions need not be identical. Equal entries are not always repeated. Calls of active or inactive are those of the source. Rule for the calls: active = hit-call score of the fitted dose curve at least 0.9, where 1 is the maximum; inactive = score below 0.9.

This test is described as follows: CCTE_Simmons_MITO_basal_resp_rate: CCTE's HepG2 Seahorse XF Respirometric Screening Assay at Basal Respiratory State, Simmons Lab (AID 2284001). As to conditions: actives raise or lower the signal. The method, then: CCTE_Simmons_MITO is cell-based, respirometric assay using HepG2 cells and a Seahorse XF Analyzer to measure oxygen consumption rates over four temporal phases spanning a total of 72 minutes: pre-injection (pre-treatment), basal (following test compound injection), maximal (following FCCP uncoupler injection), and inhibited (following rotenone/antimycin A injection)CCTE_Simmons_MITO_basal_resp_rate is one of 4 assay components calculated from the CCTE_Simmons_MITO assay. It is designed to make measurements of basal respiration using a form of respirometric reporter, as detected with […] signals by Seahorse XF96 technology. Data from the assay component CCTE_Simmons_MITO_basal_resp_rate was analyzed at the endpoint, CCTE_Simmons_MITO_basal_resp_rate_OCR, with bidirectional fitting relative to DMSO as the negative control and baseline of activity. Using a type of respirometric reporter, measures of basal respiration for gain or loss-of-signal activity can be used to understand cellular oxygen consumption as it relates to cellular respiration. To generalize the intended target to other relatable targets, this assay endpoint is annotated to the mitochondria intended target family, where the subfamily is respiration.
Test chemicals were administered as a titrated series of 7 concentrations from 125 nM up to 100 uM [final] prior to kinetic endpoint detection at 6 minute intervals [3 min mix followed by 3 minutes measure] for 72 minutes. Three biological replicates of technical singles were run for every chemical concentration tested. Dimethylsulfoxide [DMSO] was used as the vehicle control. The electron transport chain inhibitor fenpyroximate was used as the positive control for decreased basal respiration and was administered as a titrated series of 6 concentrations from 250 nM up to 2.75 uM [final] with technical triplicates for the top concentration only. The uncoupler 2,4-dintirophenol was used as the positive control for increased basal respiration and was administered as a titrated series of 6 concentrations from 938 nM up to 40 uM [final] with technical triplicates for the top concentration only. A Seahorse XF Analzyer is required to measure the response.
Broadly, the AC50 is the midpoint of the concentration-response curve, whichever way the signal moves. Regarding `C=CCOC(Cn1ccnc1)c1ccc(Cl)cc1Cl` (configuration not stated), the AC50 is 24.3 µM (active).
Turning to `O=C(O)C1(C(=O)Nc2ccc(Cl)cc2Cl)CC1`, the result was inactive.
On to `Cc1nn(C)c(Oc2ccccc2)c1C=NOCc1ccc(C(=O)OC(C)(C)C)cc1`, for which the concentration at half-maximal activity (AC50) was 1.15 µM (active) and 1.55 µM (active).
On the same count and under the same terms, the value for `O=C(c1ccc(O)cc1O)c1ccc(O)cc1O` was 34.6 µM (active).
Take `CCCCOC(=O)C(C)Oc1ccc(Oc2ccc(C(F)(F)F)cn2)cc1` (configuration not stated): the outcome was inactive.
For the compound `Oc1ccc(C(c2ccc(O)cc2)C(Cl)(Cl)Cl)cc1`, the half-maximal activity concentration (AC50) was 18.8 µM (active).
Take `CCCCOC(=O)[C@@H](C)Oc1ccc(Oc2ccc(C(F)(F)F)cn2)cc1`: the call was inactive.
Regarding `CCCCC(CC)COC(=O)c1ccccc1C(=O)O` (configuration not stated), the concentration at half-maximal activity (AC50) is 3.97 µM (active).
On to `CC(C)(c1ccc(O)cc1)c1ccc(O)cc1`, for which the AC50 was 18.9 µM (active) and 24.7 µM (active).
Same read-out and setting: in the case of `CCOC(=O)NCCOc1ccc(Oc2ccccc2)cc1` it was 21.5 µM (active).
Still for that read-out and setting: the value for `CC(=O)[C@H]1CC[C@H]2[C@@H]3CCC4=CC(=O)CC[C@]4(C)[C@H]3CC[C@]12C` was 10.1 µM (active); that for `CC(C)CCCCCCc1ccc(O)cc1` was 50 µM (active).
With `C[C@]12C[C@H](O)[C@H]3[C@@H](CCC4=CC(=O)CC[C@@]43C)[C@@H]1CC[C@@H]2C(=O)CO`, the concentration at half-maximal activity (AC50) was 42 µM (active).
Still for that read-out and setting: the value for `CCCCC(CC)CN1C(=O)C2C3C=CC(C3)C2C1=O` (configuration not stated) was 25.3 µM (active); that for `N#CSCSc1nc2ccccc2s1` was 15.1 µM (active).
On the same count and under the same terms, in the case of `O=C(Nc1ccc([N+](=O)[O-])cc1Cl)c1cc(Cl)ccc1O` it was 1.57 µM (active).
For the compound `N[C@@H](Cc1cc(I)c(Oc2ccc(O)c(I)c2)c(I)c1)C(=O)O`, the AC50 was 6.61 µM (active).
